The subject of one assay is TAB165. Kind of assay: qHTS profiling for inhibitors of Plasmodium falciparum proliferation (AID 504749). Further: potency means the concentration at half of the fitted maximal effect. To be noted: P. falciparum in erythrocytes, SYBR Green DNA, 72 h; series mostly up to 28.7 µM. The method, boiled down: (§1)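 Readout was DNA-dye fluorescence from lysed cultures, ex 485/em 535 nm. Parasitized red cells had grown 72 h with compound; data scaled between 0.29 uM artemisinin and DMSO wells and corrected using vehicle-only plates.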

The next assay relates to W2. The assay is described as above. To be noted: P. falciparum in erythrocytes, SYBR Green DNA, 72 h; series mostly up to 28.7 µM. The method, boiled down: as §1
Assay [1] has as its system HaCat. As to the kind of experiment: Cytotoxic Profiling of Annotated Libraries Using Quantitative High-Throughput Screening (AID 1296008). On max response: on the % scale 0 is the no-effect control and ±100 the full control effect. To be noted: Five cell lines viability, CellTiter-Glo ATP luminescence, 48-72 h; max response: active compounds read low. The method, boiled down: (§2)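 Cells exposed to compounds for 48 or 72 hr at 37 degrees Celsius. Viability read as ATP-coupled luminescence with CellTiter-Glo after 10 min at room temperature.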

The subject of a further assay is KB-3-1. The description is as above. To be noted: Five cell lines viability, CellTiter-Glo ATP luminescence, 48-72 h; max response: active compounds read low. The method, boiled down: as §2
For a further assay, the system named is NIH3T3. The description is as above. As to conditions: Five cell lines viability, CellTiter-Glo ATP luminescence, 48-72 h; max response: active compounds read low. The method, boiled down:
as §2
For orientation: Cellular ATP, detected with luciferase, serves as a proxy for viable cell number.

Assay [2] relates to HACAT. As to the kind of experiment: qHTS assay to identify novel small-molecules to repurpose for Merkel cell carcinoma treatment (AID 1296009). As to conditions: MCC and control cell lines, CellTiter-Glo viability, 72 h; at 44.8 µM (top of the series) unless noted. The method, boiled down:
(§3)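 Cells were incubated with compound for 72 hr at 37 degree celsius before CellTiter-Glo addition. Luminescence was normalized with no-cell wells as full cytotoxicity and DMSO as baseline.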
(In general: Quantitative high-throughput screening tests each substance at several concentrations.)

For the next assay, the system named is CRL-7250. Described as above. To be noted: MCC and control cell lines, CellTiter-Glo viability, 72 h; at 44.8 µM (top of the series) unless noted. The method, boiled down:
as §3

The next assay concerns HEK293T. The description is as above. To be noted: MCC and control cell lines, CellTiter-Glo viability, 72 h; at 44.8 µM (top of the series) unless noted. The method, boiled down:
as §3

Several values for one entry are separate records, joined by “and”; a condition that tells them apart may be missing. Identical values can stand only once. Results filed as inconclusive are left out. A number with no mark means an inactive call. Activity calls are given as the source filed them. The call rests on the fitted dose curve; in most records, active means well fitted inhibition curve with a large enough effect; inconclusive means small, poorly fitted or top-dose-only effect; inactive means flat fitted curve, though single readings scatter.
Further: nearly all actives have a fitted effect of over 60% in size.

Regarding `O=C(Nc1ccc(Br)cc1)c1cc(Br)cc(Br)c1O`, the Potency result in the assay on TAB165 and with W2 was “inactive” throughout. For the same molecule, the outcome in the assay on HaCat [1] and in the assay on HACAT [2] was inactive. Further, the max response was -24% in the assay on KB-3-1 and -23.1% in the assay on NIH3T3.

Turning to `CC(C)[C@H]1C(=O)N2CCC[C@H]2[C@]2(O)O[C@](NC(=O)[C@@H]3C[C@@H]4c5cccc6[nH]cc(c56)C[C@H]4N(C)C3)(C(C)C)C(=O)N12`, the max response with KB-3-1 was 22.9%.

As for `CCCCCCn1c(=O)c2c(ncn2C)n(C)c1=O`, the result with CRL-7250 was inactive.

For the molecule `Cc1nnc2n1-c1ccc(Cl)cc1C(c1ccccc1Cl)=NC2`, the max response in the assay with KB-3-1 was 1.66%.

Consider `Cc1ccc2ccc(Cl)cc2n1`, for which the result in the assay with CRL-7250 was inactive.

Take `O=C1Nc2ccc(Cl)cc2C(c2ccccc2)=NC1O` (stereo unspecified): the Potency result in the assay on TAB165 and in the assay on W2 was “inactive” in each case. The max response in the assay with KB-3-1 was -4.67% and -16.2%.

Take `Clc1ccccc1N1CCNCC1`: the outcome with HaCat [1], with NIH3T3, with HACAT [2] and in the assay on HEK293T was inactive.

`CCCC(C)(COC(N)=O)COC(N)=O`: in the assay with TAB165, the Potency result was “inactive”. In the assay on KB-3-1, the max response is 1.51%.

For the molecule `COc1ccc2c(c1)C13CCCC[C@@H]1C(C2)N(C)CC3` (stereo partly specified), the Potency with W2 was 1.2 µM (active). The max response with KB-3-1 is 18.3%.

For `COP(=S)(OC)SCN1C(=O)c2ccccc2C1=O`, the Potency result with TAB165 and in the assay with W2 was “inactive” each time. Also, the result in the assay on HaCat [1] and in the assay with HACAT [2] was inactive. Besides, the max response in the assay with KB-3-1 is 6.87%.

These data come from PubChem BioAssay (NCATS).
